# Test results reported in PubChem BioAssay (EPA / NIEHS).
# Where “and” joins values, the source holds several entries; their conditions need not be identical. Equal entries are not always repeated. Records with an inconclusive call do not appear. The source holds several records for some structures; these can differ, active in one and inactive in another. Calls of active or inactive are those of the source. Rule for the calls, unless noted: active = hit-call score of the fitted dose curve at least 0.9, where 1 is the maximum; inconclusive = response in the unintended direction; inactive = score below 0.9.
# Tests used:
# [1] = biological target: human Dopamine Transporter (DAT), SLC6A3 (gene 6531) (UniProt Q01959); assay: NVS_TR_hDAT: NovaScreen (NVS) Transporter Assay for human Dopamine Transporter (DAT) (AID 2283374);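 note: activity means loss of bound radioligand signal relative to DMSO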
# Summary of the method: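 Cell-free radioligand binding to extracted human DAT protein, read 1 h after dosing by filter-based scintillation counting. Loss of specific binding scored against DMSO baseline; primary screen in duplicate at 25 uM, actives then run in concentration series.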
# [2] = biological target: human Norepinephrine Transporter (NET), SLC6A2 (gene 6530) (UniProt P23975); assay: NVS_TR_hNET: NovaScreen (NVS) Transporter Assay for human Norepinephrine Transporter (NET) (AID 2283377);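 note: cell-free membrane protein extracted from CHO cells expressing human NET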
# Summary of the method: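 Radioligand binding to human NET in cell-free CHO-derived protein preparations, read by filter-based scintillation counting 1 hour after dosing. Loss of signal versus DMSO baseline indicated displacement; primary screening in duplicate at 25 uM, actives then titrated.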
# [3] = biological target: Estrogen receptor (Homo sapiens) (UniProt P03372); assay: OT_ERa_GFPERaERE_0480: Odyssey Thera (OT) 8-hour HeLa Transcription Induction Assay for Estrogen Receptor (AID 2283381; active = hit-call score of the fitted dose curve at least 0.9, where 1 is the maximum; inactive = score below 0.9)
# Summary of the method: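 HeLa cells expressing GFP reporter under estrogen response element, imaged 8 h after dosing. GFP induction quantified by high-content fluorescence microscopy image analysis; gain of signal fitted versus DMSO.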
# [4] = biological target: Estrogen receptor (Homo sapiens) (UniProt P03372); assay: OT_ERa_GFPERaERE_0120: Odyssey Thera (OT) 2-hour HeLa Transcription Induction Assay for Estrogen Receptor (AID 2283382)
# Summary of the method: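 HeLa cells were dosed for 2 h, then GFP reporter induction was quantified by fluorescence microscopy with high-content image analysis. Gain of signal fitted against DMSO baseline.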
# [5] = biological target: Retinoic acid receptor RXR-alpha (Homo sapiens) (UniProt P19793); assay: OT_NURR1_NURR1RXRa_0480: Odyssey Thera (OT) 8-hour HEK293T Protein Complementation Assay for Nurr1/retinoid X receptor (RXR) (AID 2283385)
# Summary of the method: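 HEK293T cells expressing Nurr1 and RXRα fused to reporter fragments (protein-fragment complementation); fluorescence measured 8 h after dosing. Gain of signal fitted relative to DMSO.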
# [6] = biological target: Retinoic acid receptor RXR-alpha (Homo sapiens) (UniProt P19793); assay: OT_NURR1_NURR1RXRa_1440: Odyssey Thera (OT) 24-hour HEK293T Protein Complementation Assay for Nurr1/retinoid X receptor (RXR) (AID 2283386)
# Summary of the method: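 HEK293T protein-fragment complementation of Nurr1 and RXRα fused to reporter fragments; compounds 24 h. Fluorescence gain from reconstituted reporter fitted versus DMSO.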
# [7] = biological target: Peroxisome proliferator-activated receptor gamma (Homo sapiens) (UniProt P37231); assay: OT_PPARg_PPARgSRC1_0480: Odyssey Thera (OT) 8-hour Protein-Complementation Assay for Peroxisome Proliferator-activated Receptor Gamma / SRC-1 Co-activator (AID 2283387);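 note: nuclear to cytoplasmic split Venus YFP fluorescence ratio reporting PPARg SRC-1 interaction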
# Summary of the method: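 HEK293T transiently transfected with PPARg and SRC-1 fused to Venus YFP fragments, compounds 8 h at 37C. Fixed, Draq5-stained cells imaged; nuclear/cytoplasmic 488 nm fluorescence ratio over at least 350 cells per image; gain fitted versus DMSO.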
# [8] = biological target: Peroxisome proliferator-activated receptor gamma (Homo sapiens) (UniProt P37231); assay: OT_PPARg_PPARgSRC1_1440: Odyssey Thera (OT) 24-hour Protein-Complementation Assay for Peroxisome Proliferator-activated Receptor Gamma/ SRC-1 Co-activator (AID 2283388)
# Summary of the method: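 Cells carrying the PPARg/SRC-1 fragment-complementation reporter receive compound for 24 hours, are fixed and counterstained with Draq5, then imaged. Increased nuclear relative to cytoplasmic YFP fluorescence above DMSO baseline indicates binding activity.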
# [9] = CEETOX_H295R_11DCORT: CeeTox H295R High-throughput Steroidogenesis Assay for 11-Deoxycortisol (11DCORT) (AID 2283432; active = hit-call score of the fitted dose curve at least 0.9, where 1 is the maximum; inactive = score below 0.9;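 for AC50: 11-deoxycortisol secreted into the medium measured by LC-MS/MS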); details: actives raise or lower the signal
# Summary of the method: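 H295R cells prestimulated 48 h with 10 uM forskolin, then exposed 48 h to chemical in 0.1% DMSO. 11-Deoxycortisol in medium quantified by HPLC-MS/MS after MTBE extraction; bidirectional fit versus DMSO. MTT viability read in same wells.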
# [10] = CEETOX_H295R_OHPREG: CeeTox H295R High-throughput Steroidogenesis Assay for OH-Pregnenolone (OHPREG) (AID 2283434; active = hit-call score of the fitted dose curve at least 0.9, where 1 is the maximum; inactive = score below 0.9); details: actives raise or lower the signal
# Summary of the method: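 Human adrenal H295R cells were prestimulated 48 h with 10 uM forskolin, then exposed 48 h to chemical in 0.1% DMSO. Medium 17alpha-hydroxypregnenolone was quantified by HPLC-MS/MS after MTBE extraction; bidirectional fitting versus DMSO baseline.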
# [11] = CEETOX_H295R_OHPROG: CeeTox H295R High-throughput Steroidogenesis Assay for OH-Progesterone (OHPROG) (AID 2283435; active = hit-call score of the fitted dose curve at least 0.9, where 1 is the maximum; inactive = score below 0.9); details: actives raise or lower the signal
# Summary of the method: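 H295R adrenal cells prestimulated 48 h with 10 uM forskolin, then exposed 48 h to chemical (0.1% DMSO final). 17alpha-hydroxyprogesterone in medium quantified by HPLC-MS/MS; bidirectional fit versus DMSO, with MTT viability measured in the same wells.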
# [12] = biological target: Estrogen receptor beta (Homo sapiens) (UniProt Q92731); assay: OT_ER_ERbERb_1440: Odyssey Thera (OT) 24-hour HEK293T Protein-Complementation Assay for Estrogen Receptor-beta/-beta Homodimer (AID 2283380);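 note: fluorescence gain from ER beta LBD homodimer complementation read by laser scanning cytometry; scored as signal increase over DMSO baseline for both agonists and antagonists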
# Summary of the method: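 HEK293T cells stably expressing human ER-beta LBD (aa 310-547) PCA homodimer pair, dosed 24 h; formaldehyde-fixed, Draq5-stained. Readout: increase in nuclear (agonist) or nuclear plus cytoplasmic (antagonist) fluorescence intensity versus DMSO, gain-of-signal fitting.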
# [13] = biological target: Agonist Androgen Response Element (ARE), AR (gene 367) (UniProt P10275); assay: OT_AR_ARELUC_AG_1440: Odyssey Thera (OT) 24-hour CHO-K1 Luciferase Assay for Agonist Androgen Response Element (ARE) (AID 2283379)
# Summary of the method: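 Seed CHO-K1 cells; dose compounds for 24 h; add D-luciferin plus ATP in PBS; read luminescence. Signal increase relative to vehicle defines agonist activity, with at least 3 replicate wells per sample.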
# [14] = biological target: Bile acid receptor (Homo sapiens) (UniProt Q96RI1); assay: OT_FXR_FXRSRC1_0480: Odyssey Thera (OT) 8-hour HEK293T Protein-Complementation Assay for Farnesoid X receptor/SRC-1 Co-activator (AID 2283383)
# Summary of the method: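 HEK293T protein-fragment complementation assay: FXR and SRC-1 coactivator are fused to reporter fragments, and their interaction restores a fluorescent reporter. Readout was taken 8 h after dosing, with gain of signal fit relative to DMSO.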
# [15] = biological target: Bile acid receptor (Homo sapiens) (UniProt Q96RI1); assay: OT_FXR_FXRSRC1_1440: Odyssey Thera (OT) 24-hour HEK293T Protein-Complementation Assay for Farnesoid X receptor/SRC-1 Co-activator (AID 2283384)
# Summary of the method: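 HEK293T cells, 24 h after chemical dosing. FXR–SRC-1 coactivator interaction read as fluorescence from protein-fragment complementation of a split reporter. Gain of signal fitted against DMSO baseline.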
# [16] = biological target: Norway rat Vesicular Monoamine Transporter (VMAT2), neurotransmitter transporter, Slc18a2 (gene 25549) (UniProt Q01827); assay: NVS_TR_rVMAT2: NovaScreen (NVS) Transporter Assay for Norway rat Vesicular Monoamine Transporter (VMAT2), neurotransmitter transporter (AID 2283376);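 note: actives lower the bound radioligand signal below the DMSO level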
# Summary of the method: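 Rat forebrain tissue preparation used in a cell-free radioligand binding format; displacement read by filter-based scintillation counting 1 hour after dosing. Primary screen in duplicate at 25 uM, actives then run in concentration series; loss of signal versus DMSO baseline.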
# Chain of human Dopamine Transporter (DAT), SLC6A3 (gene 6531) (Q01959 whole entry, looked up): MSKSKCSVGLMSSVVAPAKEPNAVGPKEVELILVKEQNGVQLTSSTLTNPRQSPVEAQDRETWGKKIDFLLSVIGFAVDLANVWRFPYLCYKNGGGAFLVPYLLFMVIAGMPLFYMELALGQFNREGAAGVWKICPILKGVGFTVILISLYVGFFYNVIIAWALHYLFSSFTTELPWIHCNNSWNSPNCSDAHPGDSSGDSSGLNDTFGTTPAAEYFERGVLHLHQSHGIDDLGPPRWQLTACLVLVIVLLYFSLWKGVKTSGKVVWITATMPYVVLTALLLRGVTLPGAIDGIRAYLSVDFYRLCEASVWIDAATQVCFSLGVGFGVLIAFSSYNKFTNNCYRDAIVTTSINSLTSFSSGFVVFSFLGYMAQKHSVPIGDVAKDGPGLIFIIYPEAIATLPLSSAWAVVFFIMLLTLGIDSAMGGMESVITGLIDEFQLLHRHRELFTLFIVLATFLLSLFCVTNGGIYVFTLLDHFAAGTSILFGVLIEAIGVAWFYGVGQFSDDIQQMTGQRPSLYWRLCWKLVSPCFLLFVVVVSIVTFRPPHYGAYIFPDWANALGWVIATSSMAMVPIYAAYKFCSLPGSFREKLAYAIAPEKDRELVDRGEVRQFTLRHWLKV
# Chain of Bile acid receptor (Homo sapiens) (Q96RI1 whole entry, looked up, the tested form may be a part): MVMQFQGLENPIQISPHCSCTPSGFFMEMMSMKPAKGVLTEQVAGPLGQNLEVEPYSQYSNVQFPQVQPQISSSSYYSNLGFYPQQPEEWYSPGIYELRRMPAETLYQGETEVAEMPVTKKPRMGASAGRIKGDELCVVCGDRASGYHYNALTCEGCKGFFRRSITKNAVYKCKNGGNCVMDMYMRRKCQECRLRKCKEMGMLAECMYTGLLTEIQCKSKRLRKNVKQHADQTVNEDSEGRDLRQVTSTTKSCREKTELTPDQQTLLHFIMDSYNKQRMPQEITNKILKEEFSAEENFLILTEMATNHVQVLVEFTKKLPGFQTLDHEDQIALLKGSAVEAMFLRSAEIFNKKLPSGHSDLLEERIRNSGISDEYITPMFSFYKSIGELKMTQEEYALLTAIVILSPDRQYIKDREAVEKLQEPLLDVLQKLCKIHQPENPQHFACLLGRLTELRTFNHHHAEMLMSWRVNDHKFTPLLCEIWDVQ
# Chain of Estrogen receptor (Homo sapiens) (P03372 whole entry, looked up): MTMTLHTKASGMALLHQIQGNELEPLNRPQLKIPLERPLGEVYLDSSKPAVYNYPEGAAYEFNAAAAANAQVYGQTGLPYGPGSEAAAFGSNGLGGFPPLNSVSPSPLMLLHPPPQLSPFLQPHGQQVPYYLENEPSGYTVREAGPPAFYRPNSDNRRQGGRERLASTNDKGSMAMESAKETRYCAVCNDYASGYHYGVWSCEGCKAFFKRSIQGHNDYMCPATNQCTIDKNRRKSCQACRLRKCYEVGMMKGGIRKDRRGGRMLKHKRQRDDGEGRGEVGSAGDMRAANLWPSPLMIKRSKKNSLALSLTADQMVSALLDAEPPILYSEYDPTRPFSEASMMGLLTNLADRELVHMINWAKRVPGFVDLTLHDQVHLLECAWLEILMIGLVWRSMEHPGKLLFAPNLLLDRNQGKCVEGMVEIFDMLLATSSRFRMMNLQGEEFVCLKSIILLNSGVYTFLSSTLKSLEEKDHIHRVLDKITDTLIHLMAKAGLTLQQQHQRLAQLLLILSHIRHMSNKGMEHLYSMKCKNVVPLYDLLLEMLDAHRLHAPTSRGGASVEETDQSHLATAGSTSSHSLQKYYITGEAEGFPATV
# Chain of Estrogen receptor beta (Homo sapiens) (Q92731 whole entry, looked up, the tested form may be a part): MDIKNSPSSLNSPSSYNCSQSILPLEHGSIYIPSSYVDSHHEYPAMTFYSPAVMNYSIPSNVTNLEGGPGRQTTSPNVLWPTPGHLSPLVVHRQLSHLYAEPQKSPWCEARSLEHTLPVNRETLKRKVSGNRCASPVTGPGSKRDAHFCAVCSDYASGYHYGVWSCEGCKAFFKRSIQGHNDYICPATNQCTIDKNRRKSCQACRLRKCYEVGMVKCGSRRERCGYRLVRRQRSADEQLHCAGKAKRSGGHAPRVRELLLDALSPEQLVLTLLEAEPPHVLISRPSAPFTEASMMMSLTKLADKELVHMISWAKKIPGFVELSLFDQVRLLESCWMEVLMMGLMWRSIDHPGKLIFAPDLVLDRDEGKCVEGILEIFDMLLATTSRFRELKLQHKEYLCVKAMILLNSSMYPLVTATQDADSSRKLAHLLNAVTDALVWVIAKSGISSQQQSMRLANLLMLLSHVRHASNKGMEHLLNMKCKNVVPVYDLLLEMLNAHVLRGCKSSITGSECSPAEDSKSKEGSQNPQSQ
# Chain of Retinoic acid receptor RXR-alpha (Homo sapiens) (P19793 whole entry, looked up, the tested form may be a part): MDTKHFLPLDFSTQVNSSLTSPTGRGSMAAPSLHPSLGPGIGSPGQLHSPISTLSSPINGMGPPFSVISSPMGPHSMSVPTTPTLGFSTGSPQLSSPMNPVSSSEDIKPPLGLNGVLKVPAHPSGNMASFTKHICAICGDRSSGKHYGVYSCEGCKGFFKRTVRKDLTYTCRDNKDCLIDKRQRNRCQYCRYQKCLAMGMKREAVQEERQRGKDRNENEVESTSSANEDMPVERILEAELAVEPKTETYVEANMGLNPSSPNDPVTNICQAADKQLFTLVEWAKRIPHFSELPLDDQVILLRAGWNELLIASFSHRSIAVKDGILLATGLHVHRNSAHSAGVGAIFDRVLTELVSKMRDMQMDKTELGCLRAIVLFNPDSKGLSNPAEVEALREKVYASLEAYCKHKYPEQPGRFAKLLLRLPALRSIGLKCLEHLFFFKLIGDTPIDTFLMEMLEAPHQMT
# Chain of Peroxisome proliferator-activated receptor gamma (Homo sapiens) (P37231 whole entry, looked up, the tested form may be a part): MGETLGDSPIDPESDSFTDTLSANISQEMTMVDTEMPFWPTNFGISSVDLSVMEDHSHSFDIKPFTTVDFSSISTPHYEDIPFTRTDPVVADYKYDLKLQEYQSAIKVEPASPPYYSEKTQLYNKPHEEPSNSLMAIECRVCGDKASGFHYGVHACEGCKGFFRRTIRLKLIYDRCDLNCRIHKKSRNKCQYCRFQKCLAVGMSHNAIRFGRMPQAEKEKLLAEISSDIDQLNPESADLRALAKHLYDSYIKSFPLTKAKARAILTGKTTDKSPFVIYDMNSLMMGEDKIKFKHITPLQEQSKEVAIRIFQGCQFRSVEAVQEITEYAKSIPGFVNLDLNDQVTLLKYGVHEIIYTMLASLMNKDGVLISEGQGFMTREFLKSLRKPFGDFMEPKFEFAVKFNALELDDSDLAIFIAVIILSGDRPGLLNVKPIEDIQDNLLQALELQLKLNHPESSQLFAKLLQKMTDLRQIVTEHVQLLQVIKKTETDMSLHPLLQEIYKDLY
# Chain of human Norepinephrine Transporter (NET), SLC6A2 (gene 6530) (P23975 whole entry, looked up): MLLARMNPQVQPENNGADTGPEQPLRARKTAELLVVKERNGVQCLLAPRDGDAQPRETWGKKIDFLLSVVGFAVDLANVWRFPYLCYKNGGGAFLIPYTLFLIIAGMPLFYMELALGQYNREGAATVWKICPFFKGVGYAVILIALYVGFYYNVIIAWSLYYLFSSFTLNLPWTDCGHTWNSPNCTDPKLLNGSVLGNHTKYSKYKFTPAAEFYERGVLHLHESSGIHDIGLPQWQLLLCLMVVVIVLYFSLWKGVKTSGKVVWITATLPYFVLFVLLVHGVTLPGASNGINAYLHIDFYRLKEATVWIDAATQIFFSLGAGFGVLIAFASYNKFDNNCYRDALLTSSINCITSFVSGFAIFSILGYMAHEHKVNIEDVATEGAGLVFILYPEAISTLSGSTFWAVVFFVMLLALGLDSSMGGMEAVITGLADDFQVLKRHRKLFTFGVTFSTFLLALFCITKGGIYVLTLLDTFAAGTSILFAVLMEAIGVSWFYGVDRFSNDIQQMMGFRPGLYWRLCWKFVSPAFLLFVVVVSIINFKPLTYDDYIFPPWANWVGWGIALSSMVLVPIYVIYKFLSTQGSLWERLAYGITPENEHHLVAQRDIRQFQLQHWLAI
# Chain of Agonist Androgen Response Element (ARE), AR (gene 367) (P10275 whole entry, looked up): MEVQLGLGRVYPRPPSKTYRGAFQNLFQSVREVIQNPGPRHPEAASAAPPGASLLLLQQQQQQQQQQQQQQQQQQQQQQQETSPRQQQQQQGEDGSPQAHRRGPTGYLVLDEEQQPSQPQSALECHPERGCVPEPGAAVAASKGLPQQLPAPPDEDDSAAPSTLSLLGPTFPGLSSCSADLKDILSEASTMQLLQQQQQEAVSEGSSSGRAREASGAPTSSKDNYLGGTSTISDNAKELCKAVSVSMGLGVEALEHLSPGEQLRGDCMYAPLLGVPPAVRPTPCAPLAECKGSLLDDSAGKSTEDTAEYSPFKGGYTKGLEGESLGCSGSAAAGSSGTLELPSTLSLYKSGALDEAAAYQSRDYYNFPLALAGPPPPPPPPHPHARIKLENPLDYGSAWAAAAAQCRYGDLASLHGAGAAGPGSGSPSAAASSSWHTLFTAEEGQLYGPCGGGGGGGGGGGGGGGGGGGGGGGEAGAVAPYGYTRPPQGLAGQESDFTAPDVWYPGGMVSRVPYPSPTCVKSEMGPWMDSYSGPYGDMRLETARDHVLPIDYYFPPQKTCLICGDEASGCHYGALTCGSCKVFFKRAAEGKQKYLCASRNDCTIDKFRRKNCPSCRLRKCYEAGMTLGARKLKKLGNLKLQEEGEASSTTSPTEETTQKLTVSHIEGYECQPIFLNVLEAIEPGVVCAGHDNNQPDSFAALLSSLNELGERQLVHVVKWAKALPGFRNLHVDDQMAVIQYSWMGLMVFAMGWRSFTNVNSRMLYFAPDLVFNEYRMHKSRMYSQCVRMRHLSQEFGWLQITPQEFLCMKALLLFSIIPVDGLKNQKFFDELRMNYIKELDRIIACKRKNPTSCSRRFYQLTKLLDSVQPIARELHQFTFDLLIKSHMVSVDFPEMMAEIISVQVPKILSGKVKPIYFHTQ
compound,measurement,setting,value
CC[C@H](C)[C@H]1O[C@]2(C=C[C@@H]1C)C[C@@H]1C[C@@H](C/C=C(\C)[C@@H](O[C@H]3C[C@H](OC)[C@@H](O[C@H]4C[C@H](OC)[C@@H](O)[C@H](C)O4)[C@H](C)O3)[C@@H](C)/C=C/C=C3\CO[C@@H]4[C@H](O)C(C)=C[C@@H](C(=O)O1)[C@]34O)O2 (tested in a mixture with another compound),AC50,[1],11.3 µM (active)
same,AC50,[2],5.03 µM (active)
same,outcome,[3],inactive
same,outcome,[4],inactive
same,AC50,[5],7.4 µM (active)
same,outcome,[5],inactive
same,AC50,[6],9.87 µM (active)
same,outcome,[6],inactive
same,outcome,[7],inactive
same,outcome,[8],inactive
same,outcome,[9],inactive
same,outcome,[10],inactive
same,outcome,[11],inactive
COP(=S)(OC)Oc1ccc(SC)c(C)c1,AC50,[1],7.96 µM (active)
same,outcome,[12],inactive
same,outcome,[3],inactive
same,outcome,[4],inactive
same,outcome,[5],inactive
same,outcome,[6],inactive
same,outcome,[7],inactive
same,outcome,[8],inactive
same,AC50,[9],41.5 µM (active)
same,outcome,[10],inactive
same,AC50,[11],21.5 µM (active)
CCC(C)Nc1c([N+](=O)[O-])cc(C(C)(C)C)cc1[N+](=O)[O-] (stereo not given),AC50,[1],8.98 µM (active)
same,AC50,[12],38.5 µM (active)
same,outcome,[3],inactive
same,AC50,[4],12.2 µM (active)
same,AC50,[5],84.6 µM (active) and 73.7 µM (active)
same,AC50,[6],83.6 µM (active)
same,outcome,[6],inactive
same,outcome,[7],inactive
same,outcome,[8],inactive
same,AC50,[9],74.6 µM (active)
same,AC50,[10],74.5 µM (active)
same,AC50,[11],71.7 µM (active)
CCC(C)(C)C(=O)OC1=C(c2ccc(Cl)cc2Cl)C(=O)OC12CCCCC2,outcome,[1],inactive
same,outcome,[13],inactive
same,outcome,[12],inactive
same,outcome,[3],inactive
same,outcome,[4],inactive
same,AC50,[14],47.5 µM (active)
same,AC50,[15],41 µM (active)
same,outcome,[5],inactive
same,AC50,[6],33 µM (active) and 70.8 µM (active)
same,AC50,[7],16 µM (active)
same,outcome,[7],inactive
same,AC50,[8],38.7 µM (active) and 50 µM (active)
same,AC50,[9],1.11 µM (active)
same,outcome,[10],inactive
same,AC50,[11],2.29 µM (active)
O=C(Nc1ccccc1)Nc1cnns1,AC50,[16],5.31 µM (active)
same,outcome,[12],inactive
same,outcome,[3],inactive
same,outcome,[4],inactive
same,outcome,[15],inactive
same,outcome,[7],inactive
same,outcome,[8],inactive
O=[N+]([O-])/N=C1\NCCN1Cc1ccc(Cl)nc1,outcome,[13],inactive
same,outcome,[12],inactive
same,outcome,[3],inactive
same,outcome,[4],inactive
same,outcome,[14],inactive
same,outcome,[15],inactive
same,outcome,[5],inactive
same,outcome,[6],inactive
same,outcome,[7],inactive
same,outcome,[8],inactive
same,outcome,[9],inactive
same,outcome,[10],inactive
same,outcome,[11],inactive
ClC1C(Cl)C(Cl)C(Cl)C(Cl)C1Cl (stereo not given),AC50,[1],5.04 µM (active) and 18.5 µM (active) and 14.4 µM (active)
same,outcome,[12],inactive
same,outcome,[14],inactive
same,outcome,[15],inactive
same,outcome,[5],inactive
same,outcome,[6],inactive
same,outcome,[7],inactive
same,outcome,[8],inactive
same,AC50,[10],50 µM (active)
CC(C)OC(=O)Nc1cccc(Cl)c1,AC50,[1],16.3 µM (active)
same,AC50,[2],6.63 µM (active)
same,outcome,[12],inactive
same,outcome,[3],inactive
same,outcome,[4],inactive
same,AC50,[14],48.4 µM (active)
same,outcome,[15],inactive
same,outcome,[5],inactive
same,outcome,[7],inactive
same,outcome,[8],inactive
same,outcome,[10],inactive
same,outcome,[11],inactive
O=S1OCC2C(CO1)C1(Cl)C(Cl)=C(Cl)C2(Cl)C1(Cl)Cl (stereo not given),AC50,[1],10.9 µM (active)
same,outcome,[3],inactive
same,outcome,[4],inactive
same,AC50,[14],39.2 µM (active)
same,outcome,[7],inactive
same,outcome,[8],inactive
N#CN,AC50,[2],13 µM (active)
same,outcome,[12],inactive
same,outcome,[3],inactive
same,outcome,[4],inactive
same,outcome,[5],inactive
same,outcome,[7],inactive
same,outcome,[8],inactive
